PubChem BioAssay (NCATS)
Records with an inconclusive call do not appear. A number with no mark means an inactive call. Active and inactive are the calls of the source. The call rests on the fitted dose curve; in most records, active means well fitted inhibition curve with a large enough effect; inconclusive means small, poorly fitted or top-dose-only effect; inactive means flat fitted curve, though single readings scatter.

The molecules below were run on W2 (assay: qHTS profiling for inhibitors of Plasmodium falciparum proliferation (AID 504749; further: potency means the concentration at half of the fitted maximal effect;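 on activity, negative = inhibition: 0% = DMSO vehicle and full inhibition = artemisinin control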)). Settings: P. falciparum in erythrocytes, SYBR Green DNA, 72 h; series mostly up to 28.7 µM; activity, negative = inhibition: at the top concentration.
Outline: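 Fluorescence of SYBR Green-bound parasite DNA, read at 485/535 nm, served as the growth measure. Infected erythrocytes were cultured with compound 72 h; artemisinin (0.29 uM) and DMSO wells defined the normalization range.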
Further: nearly all actives have a fitted effect of over 60% in size.

Row | SMILES | Potency | activity, negative = inhibition
1 | Oc1ccc(C(O)CNCCCCCCNCC(O)c2ccc(O)c(O)c2)cc1O (stereo unspecified) | 16.9 µM (active) | –
2 | CCCCC(CC)COC(=O)c1ccccc1O (stereo unspecified) | – | -3.86%
3 | NC(=O)NC(=O)Cc1ccccc1 | – | -5.07%
4 | C#CCN(C)Cc1ccccc1 | – | -4.42% [at 12.8 µM]
5 | CCCCCCCCCCCCCCCCCCOCC(O)CO (stereo unspecified) | – | 6.41%
6 | NCCNCCNCCNCCN | – | 6.82%
7 | CC1(C)CO[C@@H](CC(=O)O)CN1 | – | 2.73%
8 | COc1cc(C(=O)N2CCOCC2)cc(OC)c1OC | inactive | –
9 | CC(=O)Nc1ccc(/C=N/NC(N)=S)cc1 | – | -3.56%
10 | O=C1OC(OC(=O)c2cccnc2Nc2cccc(C(F)(F)F)c2)c2ccccc21 (stereo unspecified) | – | -9.73%
11 | O=C(O)CN1C(=O)c2cccc3cccc(c23)C1=O | – | 2.43%
12 | O=C(Oc1ccccc1C(=O)O)c1ccccc1O | – | -0.761%
13 | Cc1cc(O)cc2c1O[C@](C)(CCC[C@H](C)CCC[C@H](C)CCCC(C)C)CC2 | – | -17.2%
14 | O=S(=O)(O)c1cc(I)c(O)c2ncccc12 | – | -10.3%
15 | Cc1ncc(COP(=O)(O)O)c(C=O)c1O | – | 5.9%
16 | NC1CCN(c2cccc(Cl)n2)CC1 | 6.01 µM (active) | –
17 | CC(O)COc1ccccc1 (stereo unspecified) | – | 5.38%
18 | NC(CSCC(=O)O)C(=O)O (stereo unspecified) | – | -1.95%

Each molecule was assayed on CRL-7250 (assay: Cytotoxic Profiling of Annotated Libraries Using Quantitative High-Throughput Screening (AID 1296008; on max response: on the % scale 0 is the no-effect control and ±100 the full control effect)). Settings: Five cell lines viability, CellTiter-Glo ATP luminescence, 48-72 h; max response: stronger effect = lower value.
Outline: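 Compounds were pin-transferred onto cells and incubated 48 or 72 hr at 37 degree Celsius, 95% humidity. CellTiter-Glo was added, plates sat 10 min at room temperature, then ATP-coupled luminescence was imaged as the viability read-out.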

Row | SMILES | max response | outcome
19 | Cc1ncc([N+](=O)[O-])n1CC(O)CCl (stereo unspecified) | 0.168% | –
20 | C[C@@H]1CCN(C(=O)[C@H](CCCN=C(N)N)NS(=O)(=O)c2cccc3c2NC[C@H](C)C3)[C@@H](C(=O)O)C1 | 0.468% | –
21 | C[C@H](NC(CCc1ccccc1)C(=O)O)C(=O)N1CCC[C@H]1C(=O)O (stereo partly specified) | – | inactive
22 | Oc1ccc(C(O)CNCCCCCCNCC(O)c2ccc(O)c(O)c2)cc1O (stereo unspecified) | -1.96% | –
23 | CCCCC(CC)COC(=O)c1ccccc1O (stereo unspecified) | -6.25% | –
24 | N[C@H](C(=O)O)c1ccc(O)cc1 | 3.21% | –
25 | NC(=O)NC(=O)Cc1ccccc1 | 3.98% | –
26 | C#CCN(C)Cc1ccccc1 | 4.31% | –
27 | NS(=O)(=O)c1cc2c(cc1C(F)(F)F)NC(Cc1ccccc1)NS2(=O)=O (stereo unspecified) | -4.39% | –
28 | O=C1N=C(O)CN1/N=C/c1ccc(-c2ccc([N+](=O)[O-])cc2)o1 | – | inactive
29 | CCCCCCCCCCCCCCCCCCOCC(O)CO (stereo unspecified) | – | inactive
30 | NCCNCCNCCNCCN | 3.13% | –
31 | CN(C)CCCO[C@@H]1[C@H]2OC(C)(C)O[C@H]2O[C@@H]1C(O)CO (stereo partly specified) | -6.03% | –
32 | OC[C@H]1O[C@@H](O[C@@H]2[C@@H](CO)O[C@](O)(CO)[C@H]2O)[C@H](O)[C@@H](O)[C@H]1O | -1.41% | –
33 | N[C@@H](CSSC[C@H](N)C(=O)O)C(=O)O | – | inactive
34 | CC1(C)CO[C@@H](CC(=O)O)CN1 | – | inactive
35 | CC1=C(C/C=C(\C)CCC[C@H](C)CCC[C@H](C)CCCC(C)C)C(=O)c2ccccc2C1=O | 1.2% | –

Row | SMILES | max response | outcome
36 | COc1cc(C(=O)N2CCOCC2)cc(OC)c1OC | 0.938% | –
37 | CCCCC/C(C=O)=C\c1ccccc1 | -6.23% | –
38 | CC(=O)Nc1ccc(/C=N/NC(N)=S)cc1 | – | inactive
39 | O=C1OC(OC(=O)c2cccnc2Nc2cccc(C(F)(F)F)c2)c2ccccc21 (stereo unspecified) | 1.85% | –
40 | O=C(O)CN1C(=O)c2cccc3cccc(c23)C1=O | -6.05% | –
41 | CN1[C@@H]2CC[C@H]1CC(OC(=O)C(O)c1ccccc1)C2 (stereo partly specified) | 1.28% | –
42 | O=C(Oc1ccccc1C(=O)O)c1ccccc1O | 4.21% | –
43 | CC(COc1ccccc1)NC(C)C(O)c1ccc(O)cc1 (stereo unspecified) | -14.7% | –
44 | CCN(CC)CCOC(=O)C1(C2CCCCC2)CCCCC1 | – | inactive
45 | Cc1cc(O)cc2c1O[C@](C)(CCC[C@H](C)CCC[C@H](C)CCCC(C)C)CC2 | -1.48% | –
46 | O=S(=O)(O)c1cc(I)c(O)c2ncccc12 | 1.34% | –
47 | Cc1ncc(COP(=O)(O)O)c(C=O)c1O | 2.82% | –
48 | CO/N=C(\C(=O)N[C@@H]1C(=O)N2C(C(=O)O)=C(CSc3nc(=O)c(O)nn3C)CS[C@H]12)c1csc(N)n1 | 1.86% | –
49 | O=C(O)COc1nn(Cc2ccccc2)c2ccccc12 | -2.07% | –
50 | CCCc1c(OCCCCc2nn[nH]n2)ccc(C(C)=O)c1O | -1.12% | –
51 | COc1ccc2cc1Oc1cc3c(cc1OC)CC[N+](C)(C)[C@H]3Cc1ccc(cc1)Oc1c(OC)c(OC)cc3c1[C@@H](C2)[N+](C)(C)CC3 | – | inactive
